Assay outcomes as filed in PubChem BioAssay.
In the library only some 2.5% were active in any assay of this set; here they are far more common.
Cruzain inh noDet: blocks cruzain activity in detergent-free assay; purified cruzain, Z-FR-AMC fluorescence, no detergent; Potency, µM, without a hit: max response, negative = inhibition, most hits filed as inhibitors; 2.3% of 200,000 active;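 note: plate controls were enzyme without inhibitor for no effect and buffer without enzyme for full effect; nearly all actives have a fitted effect of over 40% in size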
Target sequence (P25779 123-467 limits assumed): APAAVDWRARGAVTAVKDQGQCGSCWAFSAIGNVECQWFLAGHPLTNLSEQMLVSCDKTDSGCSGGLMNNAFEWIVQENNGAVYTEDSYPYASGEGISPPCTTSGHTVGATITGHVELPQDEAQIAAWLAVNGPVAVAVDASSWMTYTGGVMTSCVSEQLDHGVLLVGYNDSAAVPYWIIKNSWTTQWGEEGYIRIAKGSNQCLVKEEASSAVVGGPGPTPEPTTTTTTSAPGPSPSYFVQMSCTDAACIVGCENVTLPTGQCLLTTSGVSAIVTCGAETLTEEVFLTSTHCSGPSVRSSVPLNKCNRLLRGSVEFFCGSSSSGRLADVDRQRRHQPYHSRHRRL
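Detergent-free condition (0.00005% Triton X-100) in acetate buffer pH 5.5 with DTT. 1.5 nM enzyme and compound were pre-mixed 15 min, then 2 uM Z-FR-AMC substrate added; reaction progress from fluorescence change between first and third reads (60 s).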
Cruzain Triton: cruzain (T. cruzi) inhibition with detergent. 0.43% of 200,000 active. P25779. Potency, µM, without a hit: max response, negative = inhibition, actives largely listed as inhibitors. purified cruzain, Z-FR-AMC fluorescence, 0.01% Triton;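 note: plate controls were neutral wells for no effect and buffer without enzyme for full effect; nearly all actives have a fitted effect of over 40% in size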
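Detergent-containing run (0.01% Triton X-100) in acetate buffer pH 5.5 with 5 mM DTT: enzyme at 1.5 nM final, 15 min compound preincubation at room temperature, then 2 uM Z-FR-AMC substrate. Activity taken as 60 s fluorescence increase at 360/450 nm.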
* = called active by the depositor; u = inconclusive; ! = a repeat was not active. Calls come from the whole dose curve; as a rule, active = well fitted curve in the direction sought with a large enough effect; inconclusive = small, poorly fitted or top-dose-only effect, or another doubt; inactive = no such curve, though single readings can be large; an effect the other way counts as inactive or inconclusive. Potency is the fitted concentration of half-maximal effect.

SMILES | Cruzain inh noDet | Cruzain Triton
Cc1ccc2nc(NC(=O)c3ccc(S(=O)(=O)N4CCCc5ccccc54)cc3)sc2c1 | 6.3µM*! | 1%
Cc1ccc(C(=O)Nn2c(O)c(C=C3N=c4ccccc4=N3)sc2=S)cc1 | 0% | -3%
COc1ccc(/C=N/Nc2nc(-c3cccc(S(=O)(=O)N4CCCC4)c3)cs2)c(OC)c1 | 7.9µM* | -2%
COc1ccc(C)cc1NCc1cc(=O)oc2cc(-c3ccccc3)c(O)cc12 | 32µM* | -2%
Cc1ccc(S(=O)(=O)CC(=O)Nc2nc3c(C)cc(C)cc3s2)cc1 | 13µM* | -7%
Cc1ccc(-c2cn(-c3cccc(Cl)c3)c(S(=O)(=O)CC(=O)Nc3cccc(C)c3)n2)cc1 | 16µM* | -21%
COc1nc(N(c2ccccc2)c2ccccc2)nc(-n2ccnc2)n1 | -9% | 0%
CC(NC(=O)C12CC3CC(CC(C3)C1)C2)C(=O)N/N=C/C1=C(N2CCOCC2)C(=C\c2cccc([N+](=O)[O-])c2)/CC1 (centres undefined) | -21% | -7%
Cc1ccccc1NC(=O)CSc1nc2c(c(-c3ccco3)c1C#N)CCCC2 | 7.9µM* | -5%
O=C(NCc1ccccc1Cl)C(=O)NCC(c1cccs1)S(=O)(=O)c1cccs1 (centres undefined) | 14% | -4%
Cc1ccc2nc(N3C(=O)C(O)=C(C(=O)c4cc5ccccc5o4)C3c3cccs3)sc2c1 (centres undefined) | 9% | 16µM*
Cc1nc(C(=O)Nc2cc(Cl)ccc2Cl)nn1-c1cc(OC(C)C)c(Cl)cc1Cl | 25µM* | 4%
Cc1cc(/C=C2/C(=O)N(C)C(=S)N2C)c(C)n1C1CC1 | -21% | -9%
Cc1cccn2c(=O)cc(COc3cccc(NC(=O)COc4ccccc4)c3)nc12 | -13% | 2%
Cc1nnc(N2CCN(C(=O)Nc3cc(F)ccc3F)CC2)c2nn(-c3ccc(Cl)cc3)c(C)c12 | -10% | -2%
Cc1ccc(C)c(N2CCN(S(=O)(=O)c3c(C(=O)N4CCC(C)CC4)c(C)n(C)c3C)CC2)c1 | u | -6%
CCn1c(=O)c2sccc2n2c(CCC(=O)Nc3cc(C)cc(C)c3)nnc12 | -1% | -3%
Cc1ccnc(N/C=C(\C#N)c2nc(-c3cccc(Br)c3)cs2)c1 | 25µM* | u
CCOc1ccc(C2=C(C=C(C#N)C#N)C(c3ccccc3)c3ccccc3O2)cc1 (centres undefined) | 10µM* | -4%
CCCCCCNc1ncnc2c1sc1nc(N3CCOCC3)c3c(c12)CCCC3 | 12% | 1%
Cc1ccc(Cn2cc(/C=N/Nc3ccc([N+](=O)[O-])cn3)c3ccccc32)cc1 | 6.3µM* | -4%
Cc1nnc(SCC2=C(C(=O)O)N3C(=O)[C@@H](NC(=O)Cn4cnnn4)[C@@H]3SC2)s1 | -1% | 2%
Cc1cccc(C)c1NC(=O)CSc1nnc(-c2ccco2)c(-c2ccco2)n1 | -18% | u
CC(C)NC(=O)[C@@H]1C[C@H]1[C@@H](NC(=O)OCc1ccccc1)c1ccccc1 | -4% | 1%
COc1ccccc1CNc1ncncc1-c1ccccc1C(F)(F)F | -4% | -1%
SMILES | Cruzain inh noDet | Cruzain Triton
O=[N+]([O-])c1cccc(/C([O-])=C(/C(=S)Nc2ccccc2)[n+]2ccccc2)c1 | 25µM* | -22%
NNc1nncn1N | 7% | 0%
CC1CCC(NC(=O)c2ccc3c(c2)N(Cc2cccc(F)c2)C(=O)c2ccccc2S3)CC1 (centres undefined) | u | 1%
Nc1cc(-c2nc3ncccc3o2)ccc1Cl | -13% | -6%
COc1ccc(C(=O)Nn2c(SCc3ccc([N+](=O)[O-])cc3)nc3ccccc3c2=O)cc1 | 32µM* | 6%
COc1ccc(C(=O)Nc2ccc3c(c2)N(C2CCCC2)C(=O)c2ccccc2S3)cc1OC | -7% | -1%
COc1cc(NC(=O)C2CCN(S(=O)(=O)c3ccc4c(c3)oc(=O)n4C)CC2)cc(OC)c1 | u | -1%
Cc1nc(-c2ccc(F)cc2)sc1CCNC(=O)c1ccccc1C(F)(F)F | 9% | -7%
N/C(=N\OC(=O)Oc1ccccc1)c1cccc([N+](=O)[O-])c1 | 4% | -7%
CCn1cc(C(=O)N2CCN(c3cccc(C)c3C)CC2)c2cc(OC)c(OC)cc2c1=O | -4% | 3%
Cc1ccc(N/N=C(\Cc2nc3ccccc3[nH]2)c2ccccc2)cc1 | 25µM* | -3%
CCCCOc1ccc(S(=O)(=O)Nc2ccc(-c3ccc(N4CCCCCC4)nn3)cc2)cc1 | -24% | -4%
CCc1nnc(SCc2ccc(F)cc2Cl)c2cc3sc(C)cc3n12 | 7% | -1%
CCc1nn2c(=O)cc(COC(=O)COc3ccc(OC)cc3)nc2s1 | -9% | -1%
COc1cccc([C@@H]2Oc3ccc(Br)cc3C[C@H]2O)c1 | -9% | 1%
CC(C)(C)c1ccc(C(=O)Nc2nnc3n2CCS3)cc1 | -4% | 1%
O=c1/c(=C\c2cccn2-c2ccccc2)sc2nc3ccccc3n12 | u | 3%
Cc1ccc(OCC(=O)Nc2ccc(N3CCCC3)cc2)cc1C | 2.5µM* | u
